Data published in PubChem BioAssay (NCI).
Compounds without any hit were thinned out: in the full panel of roughly 83,000, 20% have a hit.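 A percent growth of 40 corresponds to 60% growth inhibition; 0 means no net growth; -100 means all cells died. Active threshold: below 10.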 Unmarked numbers belong to inactive results. Activity calls are given as the source filed them.

Legend:
Assay in all cases: NCI-60 one-dose screen, 48 h (100 = growth as untreated, 0 = no growth, -100 = all killed)
Details in all cases: 10 µM unless noted
[1] = test system: EKVX NSCLC
[2] = test system: SN12C renal
[3] = test system: UO-31 renal
[4] = test system: TK-10 renal
[5] = test system: ACHN renal
[6] = test system: CAKI-1 renal
[7] = test system: A498 renal
[8] = test system: CCRF-CEM leukemia
[9] = test system: MOLT-4 leukemia
[10] = test system: SR leukemia
[11] = test system: RPMI-8226 leukemia
[12] = test system: OVCAR-8 ovarian
[13] = test system: OVCAR-5 ovarian
[14] = test system: OVCAR-4 ovarian
[15] = test system: IGROV1 ovarian
[16] = test system: HS 578T breast
[17] = test system: NCI/ADR-RES ovarian
[18] = test system: T-47D breast
[19] = test system: SK-OV-3 ovarian
[20] = test system: OVCAR-3 ovarian

Structure (SMILES) | growth [1] | growth [2] | growth [3] | growth [4] | growth [5] | growth [6] | growth [7] | growth [8] | growth [9] | growth [10] | growth [11] | growth [12] | growth [13] | growth [14] | growth [15] | growth [16] | growth [17] | growth [18] | growth [19] | growth [20]
Cc1cc(=O)oc2cc(OCCCOc3ccc(/C=C/C(=O)Nc4ccc(Cl)cc4)cc3)ccc12 | 98.5% | 84.4% | 61.5% | 118% | 45.3% | 59.6% | 57.7% | 68.2% | 87.3% | 37.7% | 70.7% | 67.1% | 84% | 12.6% | 73.2% | 46.2% | 56.6% | 47.2% | – | –
Fc1ccc(-c2cc3nc(C(Cl)Cl)nc(-c4ccccc4)n3n2)cc1 | 1.49% (active) | 52% | 3.9% (active) | -23.9% (active) | -27.2% (active) | -17.5% (active) | -59.9% (active) | 55.7% | 23.6% | 3.78% (active) | -16.1% (active) | 8.61% (active) | – | -16.9% (active) | 46.5% | -18% (active) | 10.6% | 22.1% | -18.6% (active) | -43.1% (active)
COc1cc(/C=C/C(=O)c2cc(OC)c(OC)c(OC)c2)ccc1OCc1ccc(F)cc1 | 51.2% | 67.9% | 45.4% | 159% | 64.8% | 45.8% | – | 5.5% (active) | 46.2% | 16.3% | -16.1% (active) | 15.4% | 57.7% | 46.9% | 40.7% | 89.7% | 20% | 38.3% | 45.5% | 38.2%
NC(=O)c1c(NC(=O)c2ccc(C3CCCCC3)cc2)sc2c1CCC(=O)C2 | 14.2% | 23.7% | 11.6% | 16.7% | 4.68% (active) | -2.11% (active) | 67.6% | 9.82% (active) | 11.3% | 5.25% (active) | -15% (active) | 14.8% | 23.4% | -0.0254% (active) | 24.7% | 35.4% | – | -5.15% (active) | – | 22.4%
Cn1ccnc1C(=O)/C=C/c1ccc(NC(=O)Nc2ccc(F)cc2)cc1 | 39.3% | 53.8% | 56.6% | 106% | 49.5% | 55.1% | – | 12.6% | 11.6% | 3.97% (active) | 13.2% | 15.8% | 57.7% | 76.2% | 43.1% | 17.6% | 43.8% | 42.8% | 52.8% | 56.5%
N#Cc1c(-c2ccc(Cl)cc2)nc(SCc2ccc([N+](=O)[O-])cc2)nc1N1CCNCC1 | 51.9% | 1.59% (active) | 22.4% | 77.4% | -67.4% (active) | 13.6% | – | -14% (active) | -27% (active) | -43.3% (active) | -24.5% (active) | -81.6% (active) | 3.39% (active) | 26.9% | -1.76% (active) | 52.1% | 8.72% (active) | -9.43% (active) | 111% | -32.6% (active)
Cn1cc(-c2cc(N)n3nc(-c4cn(C)c5ccc(F)cc45)cc3n2)c2cc(F)ccc21 | 93.5% | 11.8% | 21.2% | 48.7% | -38.6% (active) | 56.5% | 72.6% | 3.2% (active) | 3.58% (active) | -16.2% (active) | 13.5% | 20% | – | 23.6% | 42.7% | 18.5% | 66.5% | 22.5% | 128% | –
O=C(CSc1nnc(-c2ccc3nc(-c4ccc(Cl)cc4)[nH]c3c2)o1)Nc1ccc(C(=O)/C=C/c2ccc(Cl)cc2)cc1 | 93.8% | 84.9% | 75.3% | 129% | 98.1% | 83.6% | – | 86.4% | 77.8% | 49.7% | 4.95% (active) | 97.1% | 108% | 101% | 85.5% | 89% | 105% | 87.1% | 110% | 121%
CCOc1ccc([C@H]2C(C(=O)c3ccc(Cl)cc3)C3(N[C@@H]2c2ccccc2)C(=O)Nc2ccc(Br)cc23)cc1 (stereo partly specified) | 33.6% | 6.51% (active) | 32.7% | 53.4% | 10.7% | 31.8% | 46.7% | 34.9% | 2.38% (active) | -24% (active) | 23.5% | 38% | 51.2% | 45.5% | 13.5% | 46.1% | – | 31.4% | – | -29.5% (active)
CCCSc1nc(Nc2ccc(/C(C)=N\NC(N)=S)cc2)c(C#N)c(-c2ccc(OC)cc2)n1 | 74.8% | 33.5% | 28.3% | 33.4% | 47.2% | -7.3% (active) | – | 89.2% | 80.4% | 74.2% | 71.9% | 30.7% | 94.5% | 28% | 81% | 25.3% | 56% | 86.6% | 97.3% | 67.3%
O=[N+]([O-])c1ccc(O)c2ncccc12 | 26.2% | 42.1% | 31.4% | 55.6% | 23.7% | 30.5% | 55.7% | 17.7% | 19.9% | 14.6% | 22.1% | 16.9% | – | 40.8% | 23.6% | 47.3% | 15.5% | 25.9% | 58.7% | –
CCN1C(=S)N(CC)C2C1N=C(SC)N2/N=C/C=C/c1ccccc1[N+](=O)[O-] (stereo unspecified) | 93.6% | 91.8% | 94.8% | 125% | 78.1% | 76.5% | 111% | 93.1% | 82.1% | 75% | 83.4% | 84.7% | 98.2% | 83.6% | 106% | 88.1% | 94.3% | 88.4% | – | 121%
N=C1CC(=O)NN1C(=O)CSc1nc2sc3c(c2c(=O)n1-c1ccc(Cl)cc1)CCCC3 | 97.8% | 93.5% | 70.1% | 150% | 94% | 87.4% | 91.3% | 103% | 103% | 94% | 102% | 100% | 104% | 103% | 94.5% | 94.5% | – | 83.8% | – | 122%
CS(=O)(=O)Nc1ccc(-c2nn(-c3ccc(S(C)(=O)=O)cc3)cc2/C=C/C(=O)c2ccc(NC(=O)CO[N+](=O)[O-])cc2)cc1 | 103% | 109% | 93.9% | 112% | 96.1% | 97.7% | 110% | 111% | 107% | 92.1% | 111% | 101% | – | 106% | 105% | 122% | 97.3% | 102% | 99.7% | 116%
CC(=NNc1ncnc2ccccc12)c1ccc(S(C)(=O)=O)cc1 | 91.1% | 97.2% | 73.1% | 152% | 103% | 89.4% | – | 99.9% | 100% | 100% | 98.6% | 98.2% | 111% | 122% | 96.5% | 95.3% | 103% | 103% | – | 118%
CCOC(=O)c1c(Nc2ccccc2)nn2c(N)c(C#N)c(-c3ccc(F)cc3)nc12 | 83.1% | 95.9% | 78.9% | 109% | 81.6% | 91.2% | – | 68% | 46% | 65% | 70.4% | 97.4% | 108% | 87% | 93.1% | 79.6% | 97.4% | 64.6% | 93.2% | –
